Measurements: PubChem BioAssay (EPA / NIEHS)
Activity calls are given as the source filed them. How the source made its calls: active means hit-call score of the fitted dose curve at least 0.9, where 1 is the maximum; inactive means score below 0.9.

Legend:
Conditions in all cases: mRNA level, 48 h; actives raise or lower the signal
[1] = read-out: Insulin Like Growth Factor 1 (IGF1), IGF1 (gene 3479); assay: LTEA_HepaRG_IGF1: Life Technologies and Expression Analysis (LTEA) Assay for Insulin Like Growth Factor 1 (IGF1) using HepaRG (AID 2283506)
Summary of the method: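 HepaRG, plated 48 h, then switched to serum-free induction media; test chemical 8-pt half-log from 100 uM (0.5% DMSO), duplicate, 48 h. Lysis in RLT, TaqMan qRT-PCR, norm. ACTB/GAPDH/POLR2A. Bidirectional fit vs DMSO.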

[2] = read-out: Intercellular Adhesion Molecule 1 (ICAM1), ICAM1 (gene 3383); assay: LTEA_HepaRG_ICAM1: Life Technologies and Expression Analysis (LTEA) Assay for Intercellular Adhesion Molecule 1 (ICAM1) using HepaRG (AID 2283507)
Summary of the method: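 Gain or loss of transcript in HepaRG hepatic cells is quantified by qRT-PCR after 48 h chemical exposure (up to 100 uM, half-log steps), with DMSO as baseline.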

[3] = read-out: Insulin-like growth factor-binding protein 1 (IGFBP1), IGFBP1 (gene 3484); assay: LTEA_HepaRG_IGFBP1: Life Technologies and Expression Analysis (LTEA) Assay for Insulin-like growth factor-binding protein 1 (IGFBP1) using HepaRG (AID 2283508)
Summary of the method: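 mRNA induction or loss was quantified by qRT-PCR after 48 h chemical exposure of human HepaRG cells, with 0.5% DMSO as vehicle and baseline. Concentration-response over eight points up to 100 uM.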

[4] = read-out: Interleukin 6 (IL6), IL6 (gene 3569); assay: LTEA_HepaRG_IL6: Life Technologies and Expression Analysis (LTEA) Assay for Interleukin 6 (IL6) using HepaRG (AID 2283509)
Summary of the method: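 HepaRG cells exposed in duplicate for 48 h to eight half-log concentrations, top 100 uM, in 0.5% DMSO serum-free induction medium. mRNA measured by qRT-PCR, normalized to ACTB, GAPDH and POLR2A. Bidirectional fit versus DMSO.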

[5] = read-out: Interleukin 6 Receptor (IL6R), IL6R (gene 3570); assay: LTEA_HepaRG_IL6R: Life Technologies and Expression Analysis (LTEA) Assay for Interleukin 6 Receptor (IL6R) using HepaRG (AID 2283510)
Summary of the method: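 Readout is IL6R transcript level by TaqMan qRT-PCR, normalized to three housekeeping genes and fitted bidirectionally against 0.5% DMSO controls. Human HepaRG cells received chemicals for 48 h in serum-free induction medium, highest concentration 100 uM.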

[6] = read-out: Potassium channel subfamily K member 1 (KCNK1), KCNK1 (gene 3775); assay: LTEA_HepaRG_KCNK1: Life Technologies and Expression Analysis (LTEA) Assay for Potassium channel subfamily K member 1 (KCNK1) using HepaRG (AID 2283511)
Summary of the method: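 Differentiated HepaRG cells, 48 h exposure in serum-free induction medium with 0.5% DMSO; 8 concentrations, half-log from 100 uM, duplicate. KCNK1 mRNA by qRT-PCR, normalized to ACTB, GAPDH, POLR2A; bidirectional fit vs DMSO.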

[7] = read-out: Keratin 19 (KRT19), KRT19 (gene 3880); assay: LTEA_HepaRG_KRT19: Life Technologies and Expression Analysis (LTEA) Assay for Keratin 19 (KRT19) using HepaRG (AID 2283512)
Summary of the method: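 Gene-expression endpoint in the human liver line HepaRG after 48 h exposure to up to 100 uM test chemical with 0.5% DMSO vehicle; KRT19 mRNA by qRT-PCR, analyzed bidirectionally versus DMSO.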

[8] = read-out: JUN Transcription Factor, JUN (gene 3725); assay: LTEA_HepaRG_JUN: Life Technologies and Expression Analysis (LTEA) Assay for JUN Transcription Factor using HepaRG (AID 2283513)
Summary of the method: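 Cells plated 48 h, medium switched to serum-free induction medium, then dosed 48 h (100 uM top, half-log dilutions, 0.5% DMSO). RNA isolated; JUN measured by qRT-PCR against three housekeeping genes; gain or loss fitted relative to DMSO.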

[9] = read-out: Lipase C (LIPC), LIPC (gene 3990); assay: LTEA_HepaRG_LIPC: Life Technologies and Expression Analysis (LTEA) Assay for Lipase C (LIPC) using HepaRG (AID 2283514)
Summary of the method: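 HepaRG cells, 48 h after plating, treated in duplicate for 48 h in serum-free induction medium over 8 half-log concentrations from 100 uM, 0.5% DMSO. LIPC mRNA by TaqMan qRT-PCR normalized to ACTB/GAPDH/POLR2A; bidirectional fit versus DMSO.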

[10] = read-out: Lipoprotein lipase (LPL), LPL (gene 4023); assay: LTEA_HepaRG_LPL: Life Technologies and Expression Analysis (LTEA) Assay for Lipoprotein lipase (LPL) using HepaRG (AID 2283515)
Summary of the method: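 Differentiated HepaRG cells, plated 48 h, then exposed 48 h in serum-free induction medium to 8 concentrations (top 100 uM, half-log steps) in 0.5% DMSO, duplicate. LPL mRNA measured by qRT-PCR, normalized to ACTB, GAPDH and POLR2A.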

[11] = read-out: MicroRNA 122 (MIR122), gene 406906; assay: LTEA_HepaRG_MIR122: Life Technologies and Expression Analysis (LTEA) Assay for MicroRNA 122 (MIR122) using HepaRG (AID 2283516); further: the transcript read is the microRNA miR-122
Summary of the method: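 HepaRG plated 48 h, switched to serum-free induction medium, then treated in duplicate for 48 h (100 uM top, half-log steps, 0.5% DMSO vehicle). RNA isolated, qRT-PCR performed, concentration-response fitted both directions relative to DMSO.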

[12] = read-out: matrix metalloproteinase-10 (MMP10), MMP10 (gene 4319); assay: LTEA_HepaRG_MMP10: Life Technologies and Expression Analysis (LTEA) Assay for matrix metalloproteinase-10 (MMP10) using HepaRG (AID 2283517)
Summary of the method: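 Differentiated HepaRG cells in serum-free induction medium exposed 48 h in duplicate to 8-point half-log series up to 100 uM in 0.5% DMSO. mRNA quantified by qRT-PCR, normalised to ACTB, GAPDH, POLR2A; bidirectional fit versus DMSO.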

MYC, MYC (gene 4609) = assay: LTEA_HepaRG_MYC: Life Technologies and Expression Analysis (LTEA) Assay for MYC using HepaRG (AID 2283518)
Summary of the method: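 Cells are thawed, plated and cultured 48 h, then treated for 48 h with test chemicals (eight half-log concentrations from 100 uM, 0.5% DMSO vehicle). RNA is isolated and MYC expression quantified by qRT-PCR against three housekeeping genes.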

[13] = read-out: matrix metalloproteinase-3 (MMP3), MMP3 (gene 4314); assay: LTEA_HepaRG_MMP3: Life Technologies and Expression Analysis (LTEA) Assay for matrix metalloproteinase-3 (MMP3) using HepaRG (AID 2283519)
Summary of the method: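 HepaRG cells (~100,000/well) in serum-free induction medium were dosed in duplicate for 48 h with an 8-point half-log series from 100 uM, 0.5% DMSO. MMP3 mRNA was quantified by Fluidigm TaqMan qRT-PCR, normalized to three housekeeping genes.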

[14] = read-out: Paternally Expressed 10 (PEG10), PEG10 (gene 23089); assay: LTEA_HepaRG_PEG10: Life Technologies and Expression Analysis (LTEA) Assay for Paternally Expressed 10 (PEG10) using HepaRG (AID 2283520)
Summary of the method: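 HepaRG, 48 h post-plating → serum-free induction medium → 48 h chemical exposure (duplicate, 8-pt, max 100 uM, half-log, 0.5% DMSO) → lysis in RLT → TaqMan qRT-PCR for PEG10, ACTB/GAPDH/POLR2A normalisation.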

[15] = read-out: Protein phosphatase 2A (PPP2R4), PTPA (gene 5524); assay: LTEA_HepaRG_PPP2R4: Life Technologies and Expression Analysis (LTEA) Assay for Protein phosphatase 2A (PPP2R4) using HepaRG (AID 2283522)
Summary of the method: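 Readout is PPP2R4 transcript level by microfluidic qRT-PCR after 48 h chemical treatment of human HepaRG liver cells. Concentrations spanned 100 uM downward in half-log steps; gain or loss of signal was fitted relative to DMSO.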

[16] = read-out: Phosphatase and tensin (PTEN), PTEN (gene 5728); assay: LTEA_HepaRG_PTEN: Life Technologies and Expression Analysis (LTEA) Assay for Phosphatase and tensin (PTEN) using HepaRG (AID 2283523)
Summary of the method: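 HepaRG cells, 48 h after plating, exposed in duplicate for 48 h in serum-free induction medium to 8 half-log concentrations up to 100 uM (0.5% DMSO). PTEN mRNA by qRT-PCR, normalized to ACTB, GAPDH, POLR2A; bidirectional fit versus DMSO.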

[17] = read-out: solute carrier (SLC22A1), SLC22A1 (gene 6580); assay: LTEA_HepaRG_SLC22A1: Life Technologies and Expression Analysis (LTEA) Assay for solute carrier (SLC22A1) using HepaRG (AID 2283524)
Summary of the method: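 Differentiated human HepaRG cells in serum-free induction medium, exposed 48 h in duplicate to 8-point half-log series from 100 µM top in 0.5% DMSO. SLC22A1 mRNA by TaqMan qRT-PCR normalized to ACTB, GAPDH, POLR2A; bidirectional fit versus DMSO.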

[18] = read-out: Pyruvate Dehydrogenase Kinase 4 (PDK4), PDK4 (gene 5166); assay: LTEA_HepaRG_PDK4: Life Technologies and Expression Analysis (LTEA) Assay for Pyruvate Dehydrogenase Kinase 4 (PDK4) using HepaRG (AID 2283525)
Summary of the method: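 HepaRG cells plated 48 h, then switched to serum-free induction medium and exposed in duplicate for 48 h to 8 half-log concentrations from 100 uM in 0.5% DMSO. PDK4 mRNA measured by qRT-PCR, normalized to ACTB, GAPDH and POLR2A; bidirectional fit versus DMSO.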

[19] = read-out: NAD(P)H dehydrogenase [quinone] 1 (NQO1), NQO1 (gene 1728); assay: LTEA_HepaRG_NQO1: Life Technologies and Expression Analysis (LTEA) Assay for NAD(P)H dehydrogenase [quinone] 1 (NQO1) using HepaRG (AID 2283526)
Summary of the method: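 HepaRG, 48 h post-plating → serum-free induction medium → test chemical 48 h (duplicate, 100 uM top, half-log x8, 0.5% DMSO) → RNA isolation → qRT-PCR, ACTB/GAPDH/POLR2A normalization; bidirectional curve fit vs DMSO baseline.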

Measured: outcome

CCC(C)=NO
inactive: [1] | [2] | [3] | [4] | [5] | [6] | [7] | [8] | [9] | [10] | [11] | [12] | MYC, MYC (gene 4609) | [13] | [14] | [15] | [16] | [17] | [18] | [19]
